# An excerpt weighted towards active compounds, which were near 0.62% of everything screened.
# miR-21 act: qHTS Assay for Modulators of miRNAs and/orActivators of miR-21; Potency, µM (doses to about 38.3 µM), most hits filed as activators; HeLa miR-21 FLuc reporter, luciferase, 48 h; 340,000 tested, under 10 active;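 note: miR-21 action dims this reporter so a rising signal means less miR-21 action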
#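 HeLa cells stably expressing CMV-driven firefly luciferase with a downstream miR-21 binding sequence, endogenously expressing miR-21, were treated with titrations (up to about 40uM final) for 48 hours at 37 degree Celsius. Luciferase luminescence was read after lysis.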
# PINK1 modulator: A Quantitative High throughput Screen to Identify Chemical Modulators of PINK1 Expression; PINK1 immunofluorescence, high-content cytometry, 24 h; AID 624263, 2012; Potency, µM (top dose mostly 76.6 µM), hits mostly activators; 410,000 tested, 0.2% active; active = well fitted activation curve with a large enough effect; inconclusive = small, poorly fitted or top-dose-only effect; cell line not stated here; note: nearly all actives have a fitted effect of over 65% in size
#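 Readout is PINK1 immunofluorescence, quantified alongside mitochondrial, cell and nuclear markers by laser-scanning microplate cytometry. Cells from a stable line were exposed to compound titrations (5 concentrations) for 24 hours, with CCCP controls.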
# uPA surface inh: qHTS for Inhibitors of Cell Surface uPA Generation | cell surface uPA generation assay, qHTS | Potency, µM (series often up to 38.3 µM), most hits filed as inhibitors | 330,000 tested, 0.31% active; active = well fitted inhibition curve with a large enough effect; inconclusive = small, poorly fitted or top-dose-only effect; inactive = no such curve, though single readings can be large or run the other way; tested in mouse RAW 264.7 cells; note: nearly all actives have a fitted effect of over 55% in size
# IL-2 act: qHTS of IL-2 Activators; 360,000 tested, 0.065% active; activation, % (series mostly up to about 46 µM); IL-2 activation reporter assay, cell-based qHTS; stimulated with anti-CD3/CD4/CD28 beads; in transgenic mouse T cells; in the data active = activation above about 50%; inconclusive = mostly about 30% to 49%
#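 Readout: EGFP and DsRed signals by fluorescent plate cytometry. Unstimulated transgenic mouse T cells received compound 60 min before antibody-bead stimulation, then incubated 18 h at 37 degrees C.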
# Epigenetic reg: Quantitative High-Throughput Screen for Regulators of Epigenetic Control. murine LDR cells, GFP reporter derepression, 30 h. Potency, µM (titrated, usually from 53.9 µM), actives largely listed as activators. 280,000 tested, 0.2% active. AID 1865, 2009; note: nearly all actives have a fitted effect of over 60% in size
#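 Reporter derepression read as number of fluorescent GFP-positive objects, 20-120 um in size, counted by laser-scanning cytometer. Mouse LDR line with an epigenetically silenced CMV-GFP locus; compound incubation 30 h, 37 C.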
# p53 reactivator: qHTS assay for re-activators of p53 using a Luc reporter. H1299 p53-A138V BP100-luciferase reporter, luminescence, 24 h. Potency, µM (highest dose often 92.2 µM), usual class: activators. 320,000 tested, 0.063% active. AID 504706, 2011; note: nearly all actives have a fitted effect of over 45% in size
#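 H1299 (p53-null), stable ts p53-A138V + BP100-Luc; 1000 cells/well, Opti-MEM/10% FBS; cpd 4 pt, 1:5; 24 h, 37 deg C, 5% CO2; detection reagent 10 min RT; luminescence.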
# Hits are given with their value; - = inactive; ? = inconclusive; . = no result shown. Unless noted, calls come from the whole dose curve; as a rule, active = well fitted curve in the direction sought with a large enough effect; inconclusive = small, poorly fitted or top-dose-only effect, or another doubt; inactive = no such curve, though single readings can be large; an effect the other way counts as inactive or inconclusive.
SMILES,miR-21 act,PINK1 modulator,uPA surface inh,IL-2 act,Epigenetic reg,p53 reactivator
Cc1nc2ccc(C(=O)N3CCOc4ccc(CN5CCOCC5)cc4C3)cc2nc1C,.,-,.,.,.,.
COc1ccc(-c2cc(C(F)(F)F)c(C#N)c(SCC(=O)Nc3ccccc3C#N)n2)cc1,-,?,-,?,7.9µM,-
Cc1ccccc1OCC(=O)NCC(=O)N/N=C/c1cccc([N+](=O)[O-])c1,-,.,.,.,-,-
Cc1ccc(-n2c(C)cc(C(=O)COC(=O)c3ccc[nH]c3=O)c2C)cc1C,-,-,-,-,-,-
CCN1CCCC1CNC(=O)c1cnn(-c2nccc(-c3ccco3)n2)c1C1CC1 (stereo not drawn),.,-,.,.,.,.
CCN(CC)c1ccc2cc(-c3nnc(Nc4ccc(C)cc4)s3)c(=O)oc2c1,-,-,.,.,0.1µM,.
OC1(c2cccnc2)CCN(Cc2ccc3c(c2)CN(Cc2cc(F)ccc2F)CCO3)CC1,.,-,.,.,.,.
COc1ccccc1N1CCN(C(=O)c2ccc3c(Cl)c4c(nc3c2)CCCC4)CC1,-,-,4.5µM,-,-,-
Cc1ccc(NC(=O)c2cc3ccccc3oc2=N)cc1,-,-,-,-,.,-
CCOc1ccc(OCC)c(Nc2nc3ccc(Cl)cc3n3cnnc23)c1,-,-,.,.,22µM,.
Cc1ccc(S(=O)(=O)Nc2ccc(C(=O)N3CCCC3)cc2)cc1,-,-,-,-,.,-
Cc1nn(C)cc1CNc1nc(C)c(-c2ccn(CC3COc4ccccc4O3)n2)s1 (stereo not drawn),.,-,.,.,.,.
C[C@@H]1CN(Cc2ccc3c(c2)CN(Cc2nc(-c4ccccc4)cs2)CCO3)C[C@H](C)O1,.,-,.,.,.,.
CCN1C(=O)[C@@H]2Cc3c([nH]c4ccccc34)C(c3cc(OC)c(OC)c(OC)c3)N2C1=S (stereo partly drawn),-,-,?,94,.,-
Cc1ccc(OCC(=O)N/N=C\c2ccc(C)o2)c([N+](=O)[O-])c1,-,45µM,-,-,-,-
Fc1ccc(CCNC(=S)Nc2ccc(F)c(Cl)c2)cc1,?,14µM,.,-,-,-
N#Cc1c(-c2ccc(Cl)cc2)n(O)c2ccccc12,.,35µM,-,-,.,.
Cc1nn(-c2cc(N3CCCCC3)ccc2N)c(=O)c2ccccc12,-,-,-,-,-,-
Cc1ccc(NC(=O)c2ccc3c(c2)OCCO3)nc1,.,-,3.2µM,-,.,-
COc1ccc([C@H]2O[C@@H](c3ccc(OC)c(OC)c3)[C@H](C)[C@@H]2C)cc1OC,.,.,.,.,-,.
Cc1cc(C)n(-c2cccc(C(=O)NCC3Cc4cc(Cl)cc(-c5cnccn5)c4O3)c2)n1 (stereo not drawn),.,-,.,.,.,.
CCOc1ccc(CSC2=NCCN2)cc1[N+](=O)[O-],?,-,-,-,-,-
Cc1nn(-c2ccc(F)cc2)c(C)c1CNC(=O)c1ccc(-n2cc(NC(=O)c3ccoc3)cn2)cc1,.,-,.,.,.,.
O=C(Nc1nc(-c2ccccn2)cs1)C1CC1,-,-,-,-,-,22µM
Cc1nn(-c2ccccc2)c(C)c1C(=O)OCC(=O)Nc1ccccc1F,.,-,10µM,-,.,?
SMILES,miR-21 act,PINK1 modulator,uPA surface inh,IL-2 act,Epigenetic reg,p53 reactivator
O=C(NCCN1Cc2ccccc2OC(c2ccsc2)C1)c1ccc2[nH]ccc2c1 (stereo not drawn),.,-,.,.,.,.
Cc1cccc(CNC(=O)c2cnn(-c3ncc4c(n3)-c3ccccc3CC4)c2C2CC2)n1,.,-,.,.,.,.
Fc1ccccc1NC(=S)NNc1ncc(C(F)(F)F)cc1Cl,-,16µM,-,-,-,-
O=C(CCN1C(=O)/C(=C/c2ccc(Cl)cc2)SC1=S)Nc1cccnc1,-,-,-,-,.,-
N#C/C(=C\c1ccc(N2CCOCC2)o1)C(=O)NC1CCCCC1,-,-,-,-,-,-
CCCCOc1ccc(CSC2=NCCN2)cc1[N+](=O)[O-],-,-,6.3µM,-,?,-
Cn1ccc(C(=O)NCC2CCC3(CCN(Cc4cc(F)cc(F)c4)CC3)O2)n1 (stereo not drawn),.,-,.,.,.,.
CCOc1ccc2cc(-c3nnc(Nc4ccccc4F)s3)c(=O)oc2c1,-,-,.,.,3.5µM,.
Cc1c(CN2CCOc3c(O)cc(-c4nc5ccccc5s4)cc3C2)cnn1C,.,-,.,.,.,.
CC(=C\c1ccccc1)/C=C1/SC(=S)N(CCC(=O)Nc2ccccn2)C1=O,-,.,.,.,-,-
COc1ccc(NS(=O)(=O)c2cc([N+](=O)[O-])ccc2N/N=C\c2c(C)[nH]c3ccccc23)cc1,-,-,-,-,10µM,-
Cc1ccc(NS(=O)(=O)c2ccc(C(=O)N3CCN(S(=O)(=O)c4ccccc4)CC3)cc2)cc1,.,-,7.1µM,-,.,-
COc1ccc(C(CCN2CCCC2)c2c(OC)cc(OC)c3c(-c4ccccc4)cc(=O)oc23)cc1 (stereo not drawn),-,-,-,-,-,-
Cc1cccc(N/N=C(\C#N)S(=O)(=O)C(C)(C)C)c1,-,-,-,-,-,-
O=C1C=CC(=C(c2ccc(O)cc2)c2ccc(O)cc2)C=C1,.,-,2µM,-,-,-
COCCN1C(=O)/C(=C/c2ccc(N3CCCC3)cc2C)SC1=S,-,22µM,-,-,2.8µM,-
Cc1cnc(SCc2ccccn2)nc1C1CCCN(C(=O)c2ccc3c(c2)OCCO3)C1 (stereo not drawn),.,-,.,.,.,.
O=C(N/N=C/c1ccc2c(c1)OCO2)c1ccc2c(c1)OCCO2,-,-,-,-,-,?
Clc1ccc(/C=N/NC2=Nc3cccc4cccc2c34)cc1,-,-,-,70,?,?
CC(C)Oc1ccc(F)cc1-c1cc(C(=O)NCc2cc(C(F)(F)F)cc(C(F)(F)F)c2)[nH]n1,.,35µM,.,-,.,.
COc1ccc(S(=O)(=O)Nc2cccc(-c3ccc4nncn4n3)c2)cc1F,-,-,2.8µM,-,-,-
C=CC[C@]12CC=CC(=O)[C@@]1(O)O[C@H](c1ccc(OC)c(OC)c1)[C@H]2C,.,-,7.9µM,-,.,.
Oc1cc(-c2cccs2)cc2c1OCCN(Cc1cn[nH]c1-c1ccc(Cl)cc1)C2,.,-,.,.,.,.
Cc1nccc(-c2cccc(N/N=C(\C#N)C(=O)c3ccccc3)c2)n1,-,-,?,-,-,-
O=C(NCCc1ccccn1)c1cnn(-c2ncc3c(n2)-c2ccccc2CC3)c1C1CC1,.,-,.,.,.,.
COc1ccc(C(CCN2CCOCC2)c2c(OC)cc(OC)c3c(-c4ccccc4)cc(=O)oc23)cc1 (stereo not drawn),.,-,14µM,-,-,-
O=C(CCN1C(=O)/C(=C/C=C/c2ccccc2)SC1=S)Nc1cccnc1,-,-,-,69,-,-
Cc1c(C(=O)N/N=C/c2ccc(Cl)cc2)[nH]c2ccc(Cl)cc12,-,-,0.35µM,-,-,-
COc1cc(/C=C2/SC(=S)N(CC(=O)Nc3cccnc3)C2=O)cc(OC)c1OC,-,-,-,123,-,-
Cc1cc(C(=O)COC(=O)c2ccc[nH]c2=O)c(C)n1-c1ccccc1F,-,-,2.8µM,-,-,-

# Screening results as filed in PubChem BioAssay.
